PubChem BioAssay (NCI)
The panel holds about 79,000 compounds, 15% with a hit somewhere; the sample as a whole holds those more often. Calls of active or inactive are those of the source. Cut-off read from the data, not from the text of the source: active = growth inhibition above about 70%; inactive = the rest.

Columns and labels:
[1] = NCI Yeast Anticancer Drug Screen. Data for the wt1 strain (AID 149);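 note: 0% = growth of vehicle-treated wt1 cultures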; conditions: S. cerevisiae wt1 strain (SPY 50644) growth inhibition, active compounds read high
Summary of the method: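 Compounds are added to wt1 yeast cultures. Growth is then measured. Inhibition is expressed relative to vehicle-treated controls.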

[2] = NCI Yeast Anticancer Drug Screen. Data for the rad50EPP+ strain (AID 151);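 note: 0% = growth of vehicle-treated control cultures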; conditions: S. cerevisiae rad50 mutant strain, active compounds read high
Summary of the method: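 One strain with a rad50 alteration (rad50EPP+) was compound-treated, its growth then compared to that of vehicle controls.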

[3] = NCI Yeast Anticancer Drug Screen. Data for the rad50 strain (AID 155);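 note: 0% = growth of vehicle-only cultures of the same strain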; conditions: S. cerevisiae rad50 strain growth inhibition, active compounds read high
Summary of the method: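 Inhibition values express reduced yeast growth in compound-treated cultures relative to vehicle-treated controls.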

[4] = NCI Yeast Anticancer Drug Screen. Data for the mec2-1 strain (AID 157); conditions: S. cerevisiae mec2-1 strain, active compounds read high
Summary of the method: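 Test agents were screened against the mec2-1 yeast strain, with defined DNA repair or cell cycle alteration. Growth was scored as inhibition against vehicle-only controls.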

[5] = NCI Yeast Anticancer Drug Screen. Data for the rad14 strain (AID 159);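 note: 0% = growth of vehicle-treated control cultures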; conditions: S. cerevisiae rad14 strain growth inhibition, active compounds read high
Summary of the method: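 A mutant yeast strain defective in DNA damage repair is treated with compound; inhibition of its growth is scored against untreated, vehicle-exposed cultures.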

[6] = NCI Yeast Anticancer Drug Screen. Data for the sgs1 mgt1 strain (AID 161);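 note: 0% = growth of cultures given vehicle only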; conditions: S. cerevisiae sgs1 mgt1 strain, active compounds read high
Summary of the method: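 Mutant yeast exposed to compound; growth scored against vehicle-only wells.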

[7] = NCI Yeast Anticancer Drug Screen. Data for the CLN2oe strain (AID 163);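 note: 0% = growth of vehicle-only control cultures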; conditions: S. cerevisiae CLN2oe strain, active compounds read high
Summary of the method: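 Here, growth inhibition in a cell-cycle-altered yeast strain after compound exposure was quantified against vehicle control growth.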

[8] = NCI Yeast Anticancer Drug Screen. Data for the cln2 rad14 strain (AID 165);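 note: 0% = growth equal to vehicle treated cultures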; conditions: S. cerevisiae cln2 rad14 strain, active compounds read high
Summary of the method: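 Growth of compound-exposed yeast (cln2 rad14 genotype) measured and expressed as inhibition relative to vehicle.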

[9] = NCI Yeast Anticancer Drug Screen. Data for the bub3 strain (AID 167); conditions: S. cerevisiae bub3 mutant strain, active compounds read high
Summary of the method: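 Steps: expose the mutant yeast strain to compound; grow alongside vehicle-treated cultures; measure growth; express inhibition against the vehicle cultures.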

[10] = NCI Yeast Anticancer Drug Screen. Data for the wt2 strain (AID 169);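 note: 0% = growth of vehicle-treated yeast cultures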; conditions: S. cerevisiae wt2 strain growth inhibition, active compounds read high
Summary of the method: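 Genetically defined yeast strains from a DNA-repair/cell-cycle panel were used. Compound-exposed yeast growth was measured, and the inhibition was calculated relative to vehicle treatment.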

[11] = NCI Yeast Anticancer Drug Screen. Data for the mlh1 strain (AID 171);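 note: 0% = growth of vehicle-treated control cultures of the same strain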; conditions: S. cerevisiae mlh1 strain growth inhibition, active compounds read high
Summary of the method: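 Here the genetically defined yeast mutant is grown with each compound, and the extent to which its growth falls below that of vehicle-exposed cells is reported.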

[12] = NCI Yeast Anticancer Drug Screen. Data for the mlh1 rad18 strain (AID 175); conditions: S. cerevisiae mlh1 rad18 strain growth inhibition, active compounds read high
Summary of the method: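 In this whole-cell yeast screen, a strain with altered DNA damage repair is challenged with compound, and its growth is measured against matched vehicle-treated controls.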

[13] = NCI Yeast Anticancer Drug Screen. Data for the rad18 strain (AID 177); conditions: S. cerevisiae rad18 mutant growth inhibition, active compounds read high
Summary of the method: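 Screen uses a yeast strain with a defined lesion in DNA damage repair; compound effect is read as loss of growth compared to untreated vehicle cultures.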

[14] = NCI Yeast Anticancer Drug Screen. Data for the sgs1 strain (AID 173);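 note: 0% = growth of vehicle-only control cultures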; conditions: S. cerevisiae sgs1 mutant, active compounds read high
Summary of the method: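 Relative growth inhibition, referenced to vehicle, was determined in a yeast strain with a defined alteration affecting DNA damage repair or cell cycle control after compound exposure.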

[15] = at 5.0 µM (retest, dose inferred, filed as 0.5)
[16] = at 50.0 µM (retest, dose inferred, filed as 5.0)

Measured: growth inhibition

Cc1[nH]nc(C(F)(F)F)c1N=NN(C)C
inactive: [1]; at 1.2 µM -4% | [1]; at 3.7 µM 37% | [1]; at 11.0 µM 46% | [2]; at 1.2 µM 3% | [2]; at 3.7 µM 35% | [3]; at 1.2 µM 10% | [3]; at 3.7 µM 51% | [4]; at 1.2 µM 2% | [4]; at 3.7 µM 32% | [4]; at 11.0 µM 61% | [5]; at 1.2 µM 2% | [5]; at 3.7 µM 10% | [5]; at 11.0 µM 54% | [6]; at 50.0 µM 45% | [7]; at 1.2 µM -1% | [7]; at 3.7 µM 8% | [7]; at 11.0 µM 51% | [9]; at 1.2 µM -10% | [9]; at 3.7 µM -8% | [9]; [15] 30% | [9]; at 11.0 µM 45% | [10]; at 1.2 µM -1% | [10]; at 3.7 µM 49% | [10]; at 11.0 µM 51% | [11]; at 1.2 µM 4% | [11]; at 3.7 µM 48% | [11]; at 11.0 µM 52% | [12]; [15] 25% | [13]; at 1.2 µM 10% | [13]; at 3.7 µM 47%
active: [1]; at 33.0 µM 99% | [1]; at 100.0 µM 99% | [2]; at 11.0 µM 73% | [2]; at 33.0 µM 96% | [2]; at 100.0 µM 98% | [3]; [15] 91% | [3]; at 11.0 µM 87% | [3]; at 33.0 µM 99% | [3]; [16] 97% | [3]; at 50.0 µM 99.3% | [3]; at 100.0 µM 98% | [4]; [15] 96% | [4]; at 33.0 µM 99% | [4]; [16] 99% | [4]; at 50.0 µM 99.7% | [4]; at 100.0 µM 98% | [5]; at 33.0 µM 99% | [5]; at 100.0 µM 99% | [6]; [15] 78% | [6]; [16] 98% | [7]; at 33.0 µM 99% | [7]; at 100.0 µM 99% | [8]; [15] 81% | [8]; [16] 99% | [8]; at 50.0 µM 99.1% | [9]; at 33.0 µM 98% | [9]; [16] 98% | [9]; at 50.0 µM 99.5% | [9]; at 100.0 µM 98% | [10]; at 33.0 µM 99% | [10]; at 100.0 µM 99% | [11]; at 33.0 µM 99% | [11]; at 100.0 µM 99% | [12]; [16] 98% | [12]; at 50.0 µM 91.1% | [13]; at 11.0 µM 79% | [13]; at 33.0 µM 99% | [13]; at 100.0 µM 99%

O=C1C=CC(=Nc2ccc3c(c2)Cc2cc(Cl)ccc2-3)O1
active: [1]; at 33.0 µM 99% | [1]; at 100.0 µM 98% | [2]; at 1.2 µM 78% | [2]; at 3.7 µM 90% | [2]; at 11.0 µM 98% | [2]; at 33.0 µM 99% | [2]; at 100.0 µM 96% | [3]; at 11.0 µM 78% | [3]; at 33.0 µM 99% | [3]; [16] 99% | [3]; at 50.0 µM 99.5% | [3]; at 100.0 µM 96% | [4]; at 33.0 µM 99% | [4]; [16] 100% | [4]; at 50.0 µM 99% | [4]; at 100.0 µM 98% | [5]; at 11.0 µM 91% | [5]; at 33.0 µM 99% | [5]; at 100.0 µM 97% | [6]; [16] 100% | [6]; at 50.0 µM 99.5% | [7]; at 33.0 µM 98% | [7]; at 100.0 µM 97% | [8]; [16] 99% | [8]; at 50.0 µM 98.2% | [9]; at 11.0 µM 96% | [9]; at 33.0 µM 99% | [9]; [16] 99% | [9]; at 50.0 µM 99.7% | [9]; at 100.0 µM 97% | [10]; at 11.0 µM 100% | [10]; at 33.0 µM 99% | [10]; at 100.0 µM 98% | [11]; at 11.0 µM 74% | [11]; at 33.0 µM 99% | [11]; at 100.0 µM 98% | [14]; at 11.0 µM 88% | [14]; at 33.0 µM 99% | [14]; at 100.0 µM 98% | [12]; [16] 99% | [12]; at 50.0 µM 84.2% | [13]; at 11.0 µM 95% | [13]; at 33.0 µM 99% | [13]; at 100.0 µM 97%
inactive: [1]; at 1.2 µM -3% | [1]; at 3.7 µM 10% | [1]; at 11.0 µM 56% | [3]; at 1.2 µM -1% | [3]; at 3.7 µM 24% | [3]; [15] 25% | [4]; at 1.2 µM 6% | [4]; at 3.7 µM 19% | [4]; [15] 34% | [4]; at 11.0 µM 68% | [5]; at 1.2 µM 10% | [5]; at 3.7 µM 32% | [6]; [15] 49% | [7]; at 1.2 µM -1% | [7]; at 3.7 µM 3% | [7]; at 11.0 µM 23% | [8]; [15] 7% | [9]; at 1.2 µM 4% | [9]; at 3.7 µM 12% | [9]; [15] 7% | [10]; at 1.2 µM 5% | [10]; at 3.7 µM 28% | [11]; at 1.2 µM 9% | [11]; at 3.7 µM 21% | [14]; at 1.2 µM 11% | [14]; at 3.7 µM 48% | [12]; [15] 32% | [13]; at 1.2 µM 10% | [13]; at 3.7 µM 36%

CCOc1ccccc1N1C(=O)CC(Sc2ccccc2N)C1=O (stereo unspecified)
inactive: [1]; at 1.2 µM 12% | [1]; at 3.7 µM 17% | [1]; at 11.0 µM 10% | [1]; at 33.0 µM 15% | [1]; at 100.0 µM 9% | [2]; at 1.2 µM 19% | [2]; at 3.7 µM 8% | [2]; at 11.0 µM 8% | [2]; at 33.0 µM 16% | [2]; at 100.0 µM 25% | [3]; at 1.2 µM 13% | [3]; at 3.7 µM 2% | [3]; [15] 39% | [3]; at 11.0 µM 17% | [3]; at 33.0 µM 10% | [3]; at 50.0 µM 0.8% | [3]; at 100.0 µM -20% | [4]; at 1.2 µM 2% | [4]; at 3.7 µM 10% | [4]; [15] 57% | [4]; at 11.0 µM -9% | [4]; at 33.0 µM 0% | [4]; at 50.0 µM -12.4% | [4]; at 100.0 µM -19% | [5]; at 1.2 µM -23% | [5]; at 3.7 µM -23% | [5]; at 11.0 µM -41% | [5]; at 33.0 µM -48%
active: [3]; [16] 75% | [4]; [16] 85%
